KB-3-1 tox – KB-3-1 parental cell cytotoxicity; KB-3-1 viability, CellTiter-Glo ATP luminescence, 72 h; Potency, µM (titrated, usually from 46.1 µM), actives largely listed as cytotoxic; actives 1.4% (n = 400,000); AID 1347075; also: nearly all actives have a fitted effect of over 60% in size
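Parental KB-3-1 adenocarcinoma cells in phenol-red-free DMEM with 10% FBS were pin-treated with compounds at several concentrations, incubated 72 h at 37 °C, and viability read by CellTiter-Glo luminescence; concentration-effect curves were fitted after normalization.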
HT1080-NT tox – kills 2HG-producing HT-1080-NT fibrosarcoma cells; HT-1080-NT fibrosarcoma viability, CellTiter-Glo ATP luminescence, 48 h; Potency, µM (series often up to 46.1 µM), for the others: at the top dose activity, negative = less viability, actives largely listed as cytotoxic; actives 1.6% (n = 360,000);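 also: NT is the 2HG producing partner of a matched IDH1 knockdown line; 0% = DMSO-treated cells and -100% = media-only wells without cells; nearly all actives have a fitted effect of over 55% in size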
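Read-out is CellTiter-Glo luminescence after 10 minutes at room temperature, following 48 hours' compound treatment of HT-1080-NT cells (750 cells/well, RPMI, 5% FBS, 37 degrees C).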
HT1080 IDH1KD tx – kills HT-1080 cells with IDH1 knockdown; Potency, µM (top dose mostly 46.1 µM), inactives show top-dose activity, negative = toxicity, most hits filed as cytotoxic; HT-1080 IDH1 knockdown viability, ATP luminescence, 48 h; actives 2% (n = 360,000);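 also: 0% = DMSO wells and -100% = cell-free medium wells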
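Knockdown cells (IDH1KD HT-1080) received compounds 2 h after plating at 750 cells/well and were kept 48 h at 37 °C in 5% FBS RPMI. A CellTiter-Glo luminescence read gave % activity for curve fitting.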
TDP1 cell noCPT – qHTS for Inhibitors of human tyrosyl-DNA phosphodiesterase 1 (TDP1): qHTS in cells in absence of CPT; actives 15% (n = 420,000); Potency, µM (doses to about 46.2 µM), without a hit: at the highest dose activity change, negative = growth inhibition, actives largely listed as inhibitors; DT40 Tdp1-/- hTDP1 cells, no CPT, ATP luminescence, 48 h; AID 686978, 2013; also: nearly all actives have a fitted effect of over 55% in size
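Camptothecin absent (DMSO only). Human TDP1-complemented DT40 knockout cells, 400 cells/well, 37 °C for minimum 48 hr; ATP measured via CellTiter-Glo, 30 min dark incubation, luminescence.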
TDP1 cell CPT – DT40-hTDP1 cell growth loss with CPT; chicken DT40 Tdp1-/-;hTDP1 cells + 20 nM CPT, ATP luminescence, 48 h; Potency, µM (series often up to 46.2 µM), without a hit: at the top dose activity change, negative = growth inhibition, usual class: inhibitors; actives 12% (n = 420,000); AID 686979; also: nearly all actives have a fitted effect of over 55% in size
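Cell growth measured by CellTiter-Glo luminescence after a minimum 48 h, 37 C compound exposure with 20 nM CPT in Tdp1-knockout DT40 cells stably expressing hTDP1, seeded 400/well; qHTS titration format.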
KB-V1 MDR tox – kills drug-selected multidrug resistant KB-V1 cells; KB-V1 MDR cells viability, CellTiter-Glo, 72 h; Potency, µM (series often up to 46.1 µM), actives largely listed as cytotoxic; actives 3.4% (n = 400,000); AID 1347076; also: nearly all actives have a fitted effect of over 60% in size
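In this primary screen, KB-V1 cells overexpressing P-gp are incubated with library compounds (lowest to highest concentration) for 72 h at 37 degrees C before a luminescent ATP viability read.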
Numbers without * were called inactive; i = inactive; ? = inconclusive; · = no result given; [ ] = remark or other dose. Hits are enriched below; roughly 19% of the tested compounds scored in any of these assays. Calls follow the shape of the dose curve; as a rule, active = well fitted curve in the direction sought with a large enough effect; inconclusive = small, poorly fitted or top-dose-only effect, or another doubt; inactive = no such curve, though single readings can be large; an effect the other way counts as inactive or inconclusive. Unless noted, % is scaled to controls: 0 for no effect and ±100 for the full control effect; potency is read from the fitted curve at half-maximal effect.

SMILES | KB-3-1 tox | HT1080-NT tox | HT1080 IDH1KD tx | TDP1 cell noCPT | TDP1 cell CPT | KB-V1 MDR tox
Cc1cccc(C)c1NC(=O)C1c2ccccc2OCC(=O)N1Cc1ccco1 (stereo not drawn) | i | 24% | 14% | -22% | -3% | i
CCOc1cc(N2CCOCC2)c(OCC)cc1NC(=O)CC12CC3CC(CC(C3)C1)C2 | i | -24% | -27% | 18µM* | 13µM* | i
O=C(NCC(c1ccco1)S(=O)(=O)c1ccc(Cl)cc1)c1ccccc1F (stereo not drawn) | i | · | · | 16µM* | ? | i
COc1ccc(C(=O)NCCc2nnc3n2CCN(CC2CC=CCC2)CC3)cc1 (stereo not drawn) | · | · | · | -8% | -6% | ·
O=C(COc1ccc(S(=O)(=O)N2CCOCC2)cc1)NC1CC1 | ? | -1% | 3% | -14% | -4% | i
Cc1ccccc1NC(=O)c1cnc2sc(N3CCCC3)nn2c1=O | · | · | · | -1% | 14% | ·
Cc1cc(/C=C/c2ccnc3ccccc23)ccc1N(C)C | 7.3µM* | · | · | 5.6µM* | 5.6µM* | 13µM*
CC(=O)c1ccc(Nc2c3c(nc4ccccc24)CCCC3)cc1 | ? | ? | ? | 18µM* | 15µM* | i
CC1=C(C(=O)N2CCOCC2)CC(CC(=O)NCC2CCCCC2)C(=O)N1Cc1ccccc1 (stereo not drawn) | i | 2% | 1% | -8% | 2% | i
CCc1ccccc1N1C(=O)N(C)c2ccccc2S1(=O)=O | i | · | · | ? | -21% | i
CCOC(=O)C1CCCN(C(=O)c2oc3ccccc3c2C)CC1 (stereo not drawn) | i | 7% | 8% | -29% | ? | i
COc1cc(NC(=O)CCn2c(-c3ccccc3)cc(C(C)=O)c2C)cc(OC)c1 | i | · | · | 13µM* | ? | i
CCOc1cc(OCC)c(C(=O)CCC(=O)O)cc1OCC | · | · | · | -30% | 0% | ·
CC1(C(=O)Nc2cccc3c2CCCC3)CCN1C(=O)c1cccc(F)c1 (stereo not drawn) | i | -2% | -13% | ? | -23% | i
CC(C)CC(COCc1cccc(Cl)c1)N1CCN(C(=O)c2ccc(C(F)(F)F)cc2)CCC1=O (stereo not drawn) | i | ? | -25% | 16µM* | ? | i
Cc1cccc(OCC(=O)NC(C)C(=O)N/N=C/c2c(OCc3ccccc3)ccc3ccccc23)c1 (stereo not drawn) | ? | ? | ? | ? | ? | 16µM*
Cc1cc(C)nc(NC(=O)c2ccc([N+](=O)[O-])o2)n1 | i | -3% | -20% | 13µM* | ? | i
Cc1ccc(-c2cn3c(n2)sc2cc(C(=O)NC4CCCc5ccccc54)ccc23)cc1 (stereo not drawn) | i | · | · | 13µM* | 13µM* | i
COc1cc(C)ccc1S(=O)(=O)NC(=O)C1(C)CCN1C(=O)Cc1ccc(C(C)(C)C)cc1 (stereo not drawn) | i | 1% | 0% | -1% | 0% | i

Screens from PubChem BioAssay.
